Assay outcomes: PubChem BioAssay, National Center for Advancing Translational Sciences (NCATS)
This is a sample that favours compounds with a hit; in the whole collection about 21% have one here.
D3 ag: qHTS of D3 Dopamine Receptor Agonist: qHTS. D(3) dopamine receptor (Homo sapiens), P35462. D3R DiscoveRx beta-arrestin cells, luminescence, 90 min. max activation, %. hit rate 0.58% among 410,000; in the data active = max activation above about 30%; note: 0% is about no effect
Target sequence (P35462 whole entry, looked up): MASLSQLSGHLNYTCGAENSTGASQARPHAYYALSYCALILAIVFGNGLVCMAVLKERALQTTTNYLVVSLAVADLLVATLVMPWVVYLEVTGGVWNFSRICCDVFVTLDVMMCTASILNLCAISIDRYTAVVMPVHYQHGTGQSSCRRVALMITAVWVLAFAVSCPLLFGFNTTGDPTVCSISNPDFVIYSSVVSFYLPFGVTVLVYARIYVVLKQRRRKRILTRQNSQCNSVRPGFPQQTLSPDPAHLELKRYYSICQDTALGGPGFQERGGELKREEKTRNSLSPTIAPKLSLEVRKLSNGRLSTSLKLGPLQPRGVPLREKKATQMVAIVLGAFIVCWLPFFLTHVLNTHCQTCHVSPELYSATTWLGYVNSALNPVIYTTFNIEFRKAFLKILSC
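Agonist-mode cell screen: cells plated at 1500/well and incubated overnight at 37 °C, then exposed to library compounds for 90 min at 37 °C. Detection reagent was added for 30–60 min at room temperature, and luminescence was read.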
DT40 TDP1 no CPT: qHTS for Inhibitors of human tyrosyl-DNA phosphodiesterase 1 (TDP1): qHTS in cells in absence of CPT. Potency, µM (doses to about 46.2 µM), for inactives: at the highest dose activity change, negative = growth inhibition, usual class: inhibitors. hit rate 15% among 420,000. DT40 Tdp1-/- hTDP1 cells, no CPT, ATP luminescence, 48 h; note: potency is the fitted concentration of half-maximal effect; % is set by controls: 0 for no effect and ±100 for the full control effect; nearly all actives have a fitted effect of over 55% in size
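Chicken DT40 Tdp1-/- cells complemented with human TDP1, screened without camptothecin (DMSO vehicle only), 400 cells/well. Compounds pin-transferred, cells incubated at 37 °C for at least 48 hr. Growth read as ATP-dependent luminescence (CellTiter-Glo, 30 min at RT).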
ClpP mod: qHTS Assay for Activators of ClpP. hit rate 1.9% among 340,000. purified B. subtilis ClpP, FRET peptide cleavage, 20 min. Potency, µM (series often up to 57.5 µM), without a hit: at the top dose activity change, negative = active. AID 651965, 2013; active = well fitted falling curve with a large enough effect; inconclusive = small, poorly fitted or top-dose-only effect; inactive = no such curve, though single readings can be large or run the other way; note: potency is the fitted concentration of half-maximal effect; the source files actives as falling curves though it sought activators and does not explain the sign; nearly all actives have a fitted effect of over 65% in size
Target sequence (P80244 whole entry, looked up): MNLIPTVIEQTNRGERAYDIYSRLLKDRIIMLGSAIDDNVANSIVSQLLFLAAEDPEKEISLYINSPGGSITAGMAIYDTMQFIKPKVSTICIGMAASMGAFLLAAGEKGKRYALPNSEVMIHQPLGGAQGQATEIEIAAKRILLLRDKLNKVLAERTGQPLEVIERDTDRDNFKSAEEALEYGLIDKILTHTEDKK
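ClpP 10 microg/mL final, pH 8 Tris/KCl buffer with BSA, glycerol, Tween-20; compound pinned in; FRET-FV substrate; RT 20 min; Ex320/Em430; ΔFRET vs ADEP 5.8 microM, DMSO, no enzyme.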
TDP1 cell CPT: qHTS for Inhibitors of human tyrosyl-DNA phosphodiesterase 1 (TDP1): qHTS in cells in presence of CPT; chicken DT40 Tdp1-/-;hTDP1 cells + 20 nM CPT, ATP luminescence, 48 h; Potency, µM (doses to about 46.2 µM), for inactives: at the highest dose activity change, negative = growth inhibition, usual class: inhibitors; hit rate 12% among 420,000; AID 686979, 2013; note: potency is the fitted concentration of half-maximal effect; % is set by controls: 0 for no effect and ±100 for the full control effect; nearly all actives have a fitted effect of over 55% in size
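Chicken DT40 Tdp1-/- cells stably complemented with human TDP1 were seeded at 400 cells/well in medium containing 20 nM camptothecin, exposed to pin-transferred compounds, and grown at 37 °C for at least 48 hr. Viability was read as ATP luminescence.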
IL1B secr inh: qHTS for Inhibitors of Inflammasome Signaling: IL-1-beta AlphaLISA Primary Screen. THP-1 LPS/ATP IL-1B secretion, AlphaLISA, 16 h; stronger effect = lower value. activity change, % at 57.5 µM. hit rate 4.7% among 360,000. AID 743279, 2014; in the data active = activity change below about -50%; inconclusive = mostly about -30% to -49%; note: % is set by controls: 0 for no effect and ±100 for the full control effect
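THP-1 cells pretreated 1 hr with compounds (up to 57.5 uM final), then stimulated with LPS (250 ng/mL final) plus ATP (1.25 mM final); secreted IL-1B measured by AlphaLISA after 16 hr, decreased signal indicating inhibition.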
DRD3 antagonist: qHTS of D3 Dopamine Receptor Antagonist: qHTS; D(3) dopamine receptor (Homo sapiens), P35462; D3R cells, DiscoveRx beta-arrestin luminescence, antagonist mode; stronger effect = lower value; max response, negative = inhibition, %; hit rate 2.5% among 360,000; in the data active = max response below about -50%; inconclusive = no clear call, values can overlap the other calls; note: % is set by controls: 0 for no effect and ±100 for the full control effect
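Cells plated overnight at 1500 cells/well, then exposed to library compounds with dopamine controls for 90 minutes at 37 degrees C. DiscoveRx reagent added for 30–60 minutes at room temperature; luminescence read, quantitative HTS format.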
* marks the source's active call; other numbers are inactive results; ? = inconclusive; . = no result given. Unless noted, calls come from the whole dose curve; as a rule, active = well fitted inhibition curve with a large enough effect; inconclusive = small, poorly fitted or top-dose-only effect; inactive = flat fitted curve, though single readings scatter.

SMILES	D3 ag	DT40 TDP1 no CPT	ClpP mod	TDP1 cell CPT	IL1B secr inh	DRD3 antagonist
NS(=O)(=O)c1ccc(NC(=O)Cc2c(F)cccc2Cl)cc1	-1.6	-7.7%	.	-5.1%	4.3	-8.2
O=C(/C=C/c1ccccc1)c1cc(Br)ccc(=O)c1O	-6.9	4.61µM*	2.4%	3.66µM*	-58.6*	0.0
NC(Cc1ccccc1)c1csc(Nc2nncc3ccccc23)n1 (centres undefined)	-5.7	23.1µM*	-0.4%	20.6µM*	-26.0	0.0
CCCCNC(=O)/C(C#N)=C/c1ccc(C(=O)OC)cc1	0.4	?	.	?	13.3	-11.6
COc1ccc(S(=O)(=O)c2c(SC)nn(CC(=O)Nc3ccc(C)c(Cl)c3)c2N)cc1	-12.5	25.9µM*	-3.3%	25.9µM*	.	.
Cc1ccc(NC(=O)C2CCN(C(=O)c3ccccc3C)CC2)nc1	1.4	5.3%	-1.4%	-0.6%	17.0	15.4
O=C(Nc1cccc(F)c1)N1CCC(n2c(=O)[nH]c3ccccc32)CC1	-38.3	?	.	-24.9%	-22.1	-18.9
CC(C)N1CCC(N2CCN(Cc3ccc(-c4ccc(Cl)cc4)o3)CC2CCO)CC1 (centres undefined)	-11.2	18.4µM*	.	?	-69.5*	?
OC(c1ccccc1)C(NCc1ccccc1)c1ccccc1 (centres undefined)	-9.7	23.1µM*	2.2%	23.1µM*	-22.6	-11.6
CN(C)C(=O)CCc1ccc2c3c([nH]c2c1)[C@]1(C)[C@@H](C(=O)N2CCCCC2)C[C@H](CC(=O)NCCCn2ccnc2)C(=O)N1CC3	-8.5	-5.5%	-5.8%	3.8%	-19.2	-2.0
COc1ccc(-c2ccc(C(=O)NCC3CC3)c3occc23)c(C)c1	16.2	?	4.2%	20.6µM*	?	10.4
O=C(Cn1ccc2ccccc2c1=O)NCC(=O)Nc1ccc(F)cc1F	0.9	-3.7%	.	0.3%	1.3	2.4
CN1c2ccc(Cl)cc2C(=O)NC1c1ccc([N+](=O)[O-])s1 (centres undefined)	15.8	23.1µM*	.	20.6µM*	-6.5	2.1
Cc1cnc(N2C(=O)c3ccc([N+](=O)[O-])cc3C2=O)s1	-2.3	-0.6%	.	4.8%	?	-21.4
CCc1ccc(Nc2n[n+](-c3ccccc3)c(-c3ccc(SC)cc3)s2)cc1	-18.4	6.51µM*	-5.5%	6.51µM*	-15.7	-28.2
CCc1nc2c(OCC3COc4ccccc4O3)cccn2c1N(C)C(=O)c1cccc(OC)c1 (centres undefined)	0.4	?	-2.4%	?	-11.3	14.7
CCOC(=O)c1ccc(NC(=O)CCc2c(C)nc3c(c(C)nn3-c3ccccc3)c2C)cc1	24.6	10.3µM*	?	16.4µM*	.	.
CC1(C)Cc2c(sc(NC(=O)C(=O)N3CCN(CCO)CC3)c2C(N)=O)CO1	0.9	-10.3%	-1.4%	22.8%	12.6	2.7
COc1ccc(CCNc2oc(-c3ccccc3OC)nc2C#N)cc1OC	-1.3	18.4µM*	?	?	-11.4	-2.1
O=C(NCC(c1ccco1)N1CCCC1)c1cc2ccccc2s1 (centres undefined)	-19.1	-11.4%	-3.4%	-23.0%	-4.3	-59.4*
CC(C)(C)n1nnnc1C(C1CC1)N1CCN(C/C=C/c2ccccc2)CC1 (centres undefined)	-2.4	?	-1.2%	-23.6%	-15.4	?
c1ccc(-c2cn3c(n2)-c2ccccc2C3)cc1	-2.0	14.6µM*	14.1µM*	?	-6.8	2.9
CCC(CC)Nc1ccc(C(CC(N)=O)NC(=O)c2ccccc2)cc1[N+](=O)[O-] (centres undefined)	-12.6	14.6µM*	1.6%	16.4µM*	-1.9	-6.5
Cc1ccc(NC(=O)Cn2nnc(-c3ccccc3)n2)c(C)c1	7.5	.	2.7%	.	.	.
COc1cc(Nc2ncc3c(n2)CCN(Cc2cccc(C)c2)C3)cc(OC)c1	-7.7	3.26µM*	9.1%	3.66µM*	.	.
SMILES	D3 ag	DT40 TDP1 no CPT	ClpP mod	TDP1 cell CPT	IL1B secr inh	DRD3 antagonist
O=C(Nc1ccc([N+](=O)[O-])cc1)Nc1ccon1	-14.3	0.326µM*	3.2%	0.411µM*	-0.1	?
Cc1cc2oc(C(=O)Nc3ccc(S(=O)(=O)Nc4ncccn4)cc3)cc(=O)c2cc1C	-18.3	-14.2%	-5.5%	-1.6%	.	.
O=C(N/C(=C\c1ccccc1)C(=O)N1CCOCC1)c1ccccc1Br	-6.6	3.2%	1.3%	4.2%	-15.6	-17.0
CC(C)c1ccc(CC(=O)N2CCC2(C)C(=O)Nc2ccc3c(c2)OCO3)cc1 (centres undefined)	16.7	18.4µM*	-0.8%	?	28.5	5.2
O=C(CC1SC(N2CCCC2)=NC1=O)Nc1ccc(C(=O)Nc2ncccc2O)cc1 (centres undefined)	-7.3	10.3µM*	0.9%	14.6µM*	49.7	8.9
COc1ccc(N(CCCN2C(=O)c3cccc4cccc(c34)C2=O)C(=O)c2cccc(OC)c2)cc1	4.1	10.3µM*	-2.4%	13µM*	-10.9	2.3
CCCNC(=O)c1cccc(Br)c1	-5.8	3.1%	.	4.1%	-1.9	7.5
COc1ccc(NS(=O)(=O)Cc2ccccc2)cc1OC	-25.9	-20.4%	1.4%	-10.7%	0.0	21.2
O=C(CSc1nnc(C2CC2)n1CC1CCCO1)Nc1cccc(Cl)c1 (centres undefined)	6.0	-10.3%	.	-8.2%	10.5	-14.9
O=C(NCc1ccco1)c1cccc2c(-c3ccc(F)c(F)c3)coc12	2.1	?	-4.3%	?	?	2.7
Cc1cc(Nc2cccc(O)c2)c2cccc(Br)c2n1	2.9	-27.7%	-3.9%	-23.5%	.	.
COc1ccc(COc2cc(-c3cccc(OC)c3)nc3ccc(NC(=O)C(C)C)cc23)cc1	-15.1	4.61µM*	4.5%	4.61µM*	61.2	20.1
COCCNC(=O)C1(C)CCN(C(=O)c2ccc(F)c(C)c2)C1 (centres undefined)	-3.5	-7.5%	-1.0%	-5.8%	5.4	-16.2
O=C(c1ccco1)N1CCN(C(c2ccccc2Cl)c2nnnn2Cc2ccco2)CC1 (centres undefined)	-5.6	?	-0.8%	16.4µM*	-1.9	?
CCc1cccc(C)c1NC(=O)CSc1nnc(CC)n2c1cc1occc12	0.6	18.4µM*	-1.3%	?	.	.
CC1(C(=O)Nc2ccc3c(c2)OCCO3)CCN1C(=O)C1(c2ccc(Cl)cc2)CCC1 (centres undefined)	72.5*	?	0.9%	?	29.6	21.9
OCC(Cc1ccccc1)NCc1ccccc1C(F)(F)F (centres undefined)	-1.6	-19.8%	-2.5%	-14.2%	-11.9	-26.4
COc1cc(NC(=O)COc2ccc(-n3cnnn3)cc2)cc(OC)c1OC	0.4	?	-1.9%	23.1µM*	-10.2	-6.5
C=CCn1c(COc2ccc(F)cc2)nnc1SCC(=O)NC1CCS(=O)(=O)C1 (centres undefined)	-4.9	-12.4%	-3.3%	-5.8%	-2.0	-11.6
